In PubChem BioAssay (Tox21):
Several values for one entry are separate records, joined by “and”; a condition that tells them apart may be missing. Equal values may be shown once. Results filed as inconclusive are left out. Entries that show only a call come without a potency. Some structures have more than one record in an assay (separate samples or runs), and their calls can disagree. Activity calls are given as the source filed them. Calls follow the shape of the dose curve; as a rule, active = well fitted curve in the direction sought with a large enough effect in the repeat runs; inconclusive = weak or mixed curves; inactive = no such curve, though single readings can be large; an effect the other way counts as inactive or inconclusive.

Legend:
[1] = Caspase-3/7 induction in HepG2 cells by small molecules, qHTS assay (AID 1346978); also: nearly all actives have a fitted effect of over 15% in size; also: potency is read from the fitted curve at half-maximal effect
Outline: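 Wild-type HepG2 cells (2,000/well) were settled 5 h at 37 C, 5% CO2, then exposed to compounds in DMSO for 17 h. Caspase-3/7 activity was read by luminescence 30 min after adding Caspase-Glo 3/7 reagent at room temperature.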

[2] = Caspase-3/7 induction in CHO-K1 cells by small molecules, qHTS cell viability counter screen (AID 1346979); also: nearly all actives have a fitted effect of over 35% in size; also: potency is read from the fitted curve at half-maximal effect
Outline: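 Cytotoxicity counter screen: CellTiter-Fluor added to compound-treated wild-type CHO-K1 cells at 16 h (37C, 5% CO2), fluorescence measured 1 h later; same wells as caspase-3/7 measurement.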

[3] = Caspase-3/7 induction in CHO-K1 cells by small molecules, qHTS assay (AID 1346980); also: nearly all actives have a fitted effect of over 15% in size
Outline: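 Wild-type cells were seeded at 1,500 per well and settled 5 hr at 37 C, 5% CO2, then exposed to DMSO-dissolved compounds for 17 hr. Caspase-Glo 3/7 reagent was added, and luminescence was read after 30min at room temperature.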

[4] = Caspase-3/7 induction in HepG2 cells by small molecules, qHTS cell viability counter screen (AID 1346981); also: nearly all actives have a fitted effect of over 30% in size; also: potency is read from the fitted curve at half-maximal effect
Outline: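 Steps: seed 2,000 HepG2 cells per well; incubate 5 hr at 37 C; pin-add compounds in DMSO; incubate 16 hr; add CellTiter-Fluor; after 1 hr at 37 C and 5% CO2, read fluorescence.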

[5] = molecular target: Nuclear receptor subfamily 1 group I member 2 (Homo sapiens) (UniProt O75469); test: Human pregnane X receptor (PXR) small molecule agonists, qHTS assay (AID 1346982); also: nearly all actives have a fitted effect of over 35% in size; also: potency is read from the fitted curve at half-maximal effect
Nuclear receptor subfamily 1 group I member 2 (Homo sapiens), sequence (O75469 whole entry, looked up): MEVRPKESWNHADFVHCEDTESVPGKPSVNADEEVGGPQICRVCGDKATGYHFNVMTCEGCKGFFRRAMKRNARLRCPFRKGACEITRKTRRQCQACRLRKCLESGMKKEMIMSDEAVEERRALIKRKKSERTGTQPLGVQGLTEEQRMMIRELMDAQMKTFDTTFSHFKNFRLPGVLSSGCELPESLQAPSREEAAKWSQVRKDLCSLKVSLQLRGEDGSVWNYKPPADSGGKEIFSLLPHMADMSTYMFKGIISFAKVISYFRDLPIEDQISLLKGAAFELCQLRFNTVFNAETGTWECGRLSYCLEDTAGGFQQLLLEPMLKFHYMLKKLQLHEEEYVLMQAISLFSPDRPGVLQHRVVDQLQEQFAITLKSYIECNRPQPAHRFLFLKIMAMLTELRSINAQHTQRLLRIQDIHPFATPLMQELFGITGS
Outline: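 Agonist mode qHTS: PXR-Luc HepG2 cells plated 5 hr before DMSO-dissolved compounds were pinned in, cultured 24 hr at 37 C, 5% CO2; ONE-Glo luminescence readout.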

[6] = molecular target: Nuclear receptor subfamily 1 group I member 2 (Homo sapiens) (UniProt O75469); test: Human pregnane X receptor (PXR) activation by small molecules, qHTS assay (AID 1346985); also: nearly all actives have a fitted effect of over 40% in size; also: potency is read from the fitted curve at half-maximal effect
Outline: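 DPX-2 cells (HepG2 co-transfected with a PXR response element and a CYP3A4-promoter luciferase construct) were seeded at 2,000 per well, rested 5 hr at 37C, then exposed to DMSO-dissolved compounds for 24 hr. Activation was read as luciferase luminescence.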

[7] = molecular target: Cytochrome P450 2D6 (Homo sapiens) (UniProt P10635); test: Cytochrome P450 Family 2 Subfamily D Member 6 (CYP2D6) small molecule antagonists: luciferase reporter qHTS assay (AID 1671196); also: nearly all actives have a fitted effect of over 50% in size; also: potency is read from the fitted curve at half-maximal effect
Cytochrome P450 2D6 (Homo sapiens), sequence (P10635 whole entry, looked up): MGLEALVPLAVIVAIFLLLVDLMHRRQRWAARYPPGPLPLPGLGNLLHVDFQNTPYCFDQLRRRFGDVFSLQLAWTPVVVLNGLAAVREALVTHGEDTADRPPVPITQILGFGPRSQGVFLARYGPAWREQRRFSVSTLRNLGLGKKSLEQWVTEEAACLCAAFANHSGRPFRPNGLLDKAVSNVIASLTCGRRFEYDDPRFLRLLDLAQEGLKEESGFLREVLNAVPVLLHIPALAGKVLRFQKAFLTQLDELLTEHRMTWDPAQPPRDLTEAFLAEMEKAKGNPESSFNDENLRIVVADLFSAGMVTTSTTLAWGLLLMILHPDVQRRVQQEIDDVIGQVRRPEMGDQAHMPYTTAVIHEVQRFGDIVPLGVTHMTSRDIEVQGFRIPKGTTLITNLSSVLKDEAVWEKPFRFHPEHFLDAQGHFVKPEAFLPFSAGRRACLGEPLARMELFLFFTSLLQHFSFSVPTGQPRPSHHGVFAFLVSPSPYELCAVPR
Outline: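 P450-Glo format: CYP2D6 converts a proluciferin substrate to luciferin in an NADPH-driven reaction lasting 1 h at room temperature. Light output, proportional to CYP2D6 activity, reflects interference by test chemicals.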

[8] = molecular target: Cytochrome P450 2C19 (Homo sapiens) (UniProt P33261); test: Cytochrome P450 Family 2 Subfamily C Member 19 (CYP2C19) small molecule antagonists: luciferase reporter qHTS assay (AID 1671197); also: nearly all actives have a fitted effect of over 65% in size; also: potency is read from the fitted curve at half-maximal effect
Cytochrome P450 2C19 (Homo sapiens), sequence (P33261 whole entry, looked up): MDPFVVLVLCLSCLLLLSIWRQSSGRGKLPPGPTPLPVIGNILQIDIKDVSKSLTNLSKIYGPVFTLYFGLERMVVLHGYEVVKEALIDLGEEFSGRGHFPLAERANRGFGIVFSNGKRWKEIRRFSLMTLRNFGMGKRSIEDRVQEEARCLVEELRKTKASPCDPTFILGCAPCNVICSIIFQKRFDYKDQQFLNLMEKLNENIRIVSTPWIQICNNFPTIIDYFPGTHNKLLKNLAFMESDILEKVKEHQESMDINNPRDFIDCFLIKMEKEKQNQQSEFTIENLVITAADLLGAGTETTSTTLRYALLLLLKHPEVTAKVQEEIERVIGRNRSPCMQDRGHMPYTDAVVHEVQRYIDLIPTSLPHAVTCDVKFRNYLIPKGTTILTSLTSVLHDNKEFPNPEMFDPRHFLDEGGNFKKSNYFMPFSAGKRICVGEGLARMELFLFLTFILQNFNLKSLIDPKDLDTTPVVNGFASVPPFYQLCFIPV
Outline: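 Inhibition of CYP2C19 was scored from loss of luminescence in a P450-Glo proluciferin substrate assay, NADPH-started and run 1 h at 37C, with ketoconazole as positive control.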

[9] = molecular target: Cytochrome P450 2C9 (Homo sapiens) (UniProt P11712); test: Cytochrome P450 Family 2 Subfamily C Member 9 (CYP2C9) small molecule antagonists: luciferase reporter qHTS assay (AID 1671198); also: nearly all actives have a fitted effect of over 50% in size; also: potency is read from the fitted curve at half-maximal effect
Cytochrome P450 2C9 (Homo sapiens), sequence (P11712 whole entry, looked up): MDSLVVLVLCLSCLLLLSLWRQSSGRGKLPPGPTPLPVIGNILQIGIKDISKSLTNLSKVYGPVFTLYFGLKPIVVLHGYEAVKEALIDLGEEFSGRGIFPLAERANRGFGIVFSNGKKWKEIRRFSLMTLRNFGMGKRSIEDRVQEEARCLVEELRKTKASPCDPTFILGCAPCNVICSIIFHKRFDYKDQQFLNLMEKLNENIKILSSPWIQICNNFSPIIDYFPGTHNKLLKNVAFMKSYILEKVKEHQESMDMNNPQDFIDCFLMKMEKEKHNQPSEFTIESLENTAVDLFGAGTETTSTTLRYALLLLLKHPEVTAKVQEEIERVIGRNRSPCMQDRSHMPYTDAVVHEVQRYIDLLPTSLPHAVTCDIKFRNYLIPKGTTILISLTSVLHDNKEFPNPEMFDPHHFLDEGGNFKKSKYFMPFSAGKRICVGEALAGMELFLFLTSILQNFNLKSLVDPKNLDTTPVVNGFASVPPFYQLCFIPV
Outline: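 CYP2C9 activity was measured with a P450-Glo proluciferin substrate. Enzyme–substrate mix was held with compound for 10 min at room temperature, then NADPH regeneration solution was added for 1 h at 37C. Luciferin product was read as luminescence.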

[10] = molecular target: Cytochrome P450 1A2 (Homo sapiens) (UniProt P05177); test: Cytochrome P450 Family 1 Subfamily A Member 2 (CYP1A2) small molecule antagonists: luciferase reporter qHTS assay (AID 1671199); also: nearly all actives have a fitted effect of over 50% in size; also: potency is read from the fitted curve at half-maximal effect
Cytochrome P450 1A2 (Homo sapiens), sequence (P05177 whole entry, looked up): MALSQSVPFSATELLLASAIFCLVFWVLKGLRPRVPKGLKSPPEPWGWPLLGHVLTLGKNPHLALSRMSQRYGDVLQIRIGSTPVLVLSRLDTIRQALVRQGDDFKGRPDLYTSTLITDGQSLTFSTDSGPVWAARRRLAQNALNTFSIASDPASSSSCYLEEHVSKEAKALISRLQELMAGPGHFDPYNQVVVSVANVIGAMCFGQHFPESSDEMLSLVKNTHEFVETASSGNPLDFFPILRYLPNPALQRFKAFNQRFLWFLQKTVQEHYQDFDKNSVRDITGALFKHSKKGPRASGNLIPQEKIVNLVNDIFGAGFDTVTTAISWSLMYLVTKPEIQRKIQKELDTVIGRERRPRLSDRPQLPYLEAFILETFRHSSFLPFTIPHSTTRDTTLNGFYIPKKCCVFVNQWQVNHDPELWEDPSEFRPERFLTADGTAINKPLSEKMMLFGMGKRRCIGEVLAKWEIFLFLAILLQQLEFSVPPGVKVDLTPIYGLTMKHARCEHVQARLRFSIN
Outline: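 Inhibition of CYP1A2 conversion of proluciferin to luciferin, detected by luminescence. Reaction run 1 h at room temperature with NADPH regeneration after brief compound preincubation.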

[11] = molecular target: Voltage-gated inwardly rectifying potassium channel KCNH2 (Homo sapiens) (UniProt Q12809); test: Human Ether-a-go-go-Related Gene (hERG) channel small molecule antagonists: fluorescence cell-based qHTS assay (AID 1671200); also: nearly all actives have a fitted effect of over 50% in size; also: potency is read from the fitted curve at half-maximal effect
Voltage-gated inwardly rectifying potassium channel KCNH2 (Homo sapiens), sequence (Q12809 whole entry, looked up): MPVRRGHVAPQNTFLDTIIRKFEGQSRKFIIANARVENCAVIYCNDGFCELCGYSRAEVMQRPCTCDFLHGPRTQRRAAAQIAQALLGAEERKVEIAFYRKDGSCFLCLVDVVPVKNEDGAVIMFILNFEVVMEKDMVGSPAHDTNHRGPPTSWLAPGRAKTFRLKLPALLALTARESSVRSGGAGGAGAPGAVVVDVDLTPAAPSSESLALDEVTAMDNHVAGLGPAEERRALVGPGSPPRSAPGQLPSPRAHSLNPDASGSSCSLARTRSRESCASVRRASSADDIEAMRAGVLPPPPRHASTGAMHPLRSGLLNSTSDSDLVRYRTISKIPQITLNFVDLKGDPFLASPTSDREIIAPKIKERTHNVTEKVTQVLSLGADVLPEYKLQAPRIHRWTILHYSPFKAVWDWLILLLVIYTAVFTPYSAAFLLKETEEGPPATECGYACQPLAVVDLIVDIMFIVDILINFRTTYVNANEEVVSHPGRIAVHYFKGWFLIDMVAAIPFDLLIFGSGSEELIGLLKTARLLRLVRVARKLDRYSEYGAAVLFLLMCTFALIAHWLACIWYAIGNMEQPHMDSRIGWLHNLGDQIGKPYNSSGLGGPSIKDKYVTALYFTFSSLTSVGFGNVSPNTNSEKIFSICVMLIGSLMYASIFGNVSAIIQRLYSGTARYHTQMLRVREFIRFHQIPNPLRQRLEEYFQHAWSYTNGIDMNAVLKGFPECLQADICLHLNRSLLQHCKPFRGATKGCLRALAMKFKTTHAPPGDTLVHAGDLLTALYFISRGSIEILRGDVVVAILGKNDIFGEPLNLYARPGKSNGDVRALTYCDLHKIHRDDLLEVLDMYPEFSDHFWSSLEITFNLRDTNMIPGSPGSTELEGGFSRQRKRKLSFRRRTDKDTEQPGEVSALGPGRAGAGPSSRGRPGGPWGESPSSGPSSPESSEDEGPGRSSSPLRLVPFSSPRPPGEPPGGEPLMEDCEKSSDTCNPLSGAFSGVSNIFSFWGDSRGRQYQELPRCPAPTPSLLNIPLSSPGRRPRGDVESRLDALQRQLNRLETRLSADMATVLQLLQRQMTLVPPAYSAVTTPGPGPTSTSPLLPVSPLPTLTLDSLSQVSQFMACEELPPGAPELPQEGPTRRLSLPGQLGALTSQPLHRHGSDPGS
Outline: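 Thallium flux as potassium surrogate: FluxOR II dye loaded 1 h at room temperature into hERG-expressing U2OS cells, then stimulus buffer added after 10 min. Kinetic 480 nm excitation/540 nm emission read, 2 min.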

[12] = Human pregnane X receptor (PXR) small molecule agonists, qHTS cell viability counter screen (AID 1346977); also: nearly all actives have a fitted effect of over 50% in size; also: potency is read from the fitted curve at half-maximal effect
Outline: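 Same-well viability read: CellTiter-Fluor added after 23 hr compound exposure, fluorescence measured 1 hr later. Cells were PXR-Luc HepG2 seeded at 2,000/well in 5% charcoal-stripped FBS medium, rested 5 hr before dosing at 37 C.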

[13] = molecular target: Nuclear receptor subfamily 1 group I member 2 (Rattus norvegicus) (UniProt Q9R1A7); test: Rat pregnane X receptor (rPXR) activation by small molecules, qHTS assay (AID 1346983); details: rPXR luciferase reporter cells, One-Glo luminescence, 24 h; stronger effect = higher value; also: nearly all actives have a fitted effect of over 20% in size
Nuclear receptor subfamily 1 group I member 2 (Rattus norvegicus), sequence (Q9R1A7 whole entry, looked up): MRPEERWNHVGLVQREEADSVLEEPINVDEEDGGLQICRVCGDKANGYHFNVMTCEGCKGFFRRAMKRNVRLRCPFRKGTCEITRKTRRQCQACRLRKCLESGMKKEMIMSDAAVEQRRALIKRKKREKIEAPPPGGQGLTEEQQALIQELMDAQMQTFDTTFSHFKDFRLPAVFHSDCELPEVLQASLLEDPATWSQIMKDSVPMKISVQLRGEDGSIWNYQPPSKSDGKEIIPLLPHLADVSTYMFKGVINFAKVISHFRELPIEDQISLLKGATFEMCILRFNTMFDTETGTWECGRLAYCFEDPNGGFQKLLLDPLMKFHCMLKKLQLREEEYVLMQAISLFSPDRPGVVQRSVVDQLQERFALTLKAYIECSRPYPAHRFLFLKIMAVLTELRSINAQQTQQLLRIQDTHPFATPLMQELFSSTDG
Outline: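 Cell-based rPXR luciferase reporter assay, 2,000 cells per well, rested 5hr at 37 C before compound addition in DMSO, then 24 hr at 37 C. One-Glo reagent was added and luminescence read after 30 min at room temperature.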

[14] = molecular target: Cytochrome P450 3A4 (Homo sapiens) (UniProt P08684); test: Cytochrome P450 Family 3 Subfamily A Member 4 (CYP3A4) small molecule antagonists: luciferase reporter qHTS assay (AID 1671201); also: nearly all actives have a fitted effect of over 50% in size; also: potency is read from the fitted curve at half-maximal effect
Cytochrome P450 3A4 (Homo sapiens), sequence (P08684 whole entry, looked up): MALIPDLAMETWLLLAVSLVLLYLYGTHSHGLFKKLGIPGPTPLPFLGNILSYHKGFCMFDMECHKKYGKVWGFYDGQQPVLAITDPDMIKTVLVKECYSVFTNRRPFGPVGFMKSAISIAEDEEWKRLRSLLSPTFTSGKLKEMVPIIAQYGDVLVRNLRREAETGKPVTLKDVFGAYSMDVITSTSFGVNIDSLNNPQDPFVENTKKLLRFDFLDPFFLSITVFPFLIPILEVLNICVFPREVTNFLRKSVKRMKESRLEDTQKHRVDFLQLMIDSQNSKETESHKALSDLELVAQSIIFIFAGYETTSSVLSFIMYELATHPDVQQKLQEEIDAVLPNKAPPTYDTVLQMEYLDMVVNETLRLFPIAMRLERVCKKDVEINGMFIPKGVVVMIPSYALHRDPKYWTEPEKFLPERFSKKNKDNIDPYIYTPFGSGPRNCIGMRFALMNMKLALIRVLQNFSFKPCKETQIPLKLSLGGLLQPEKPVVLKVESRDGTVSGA
Outline: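 Recombinant human CYP3A4 converts a proluciferin substrate to luciferin over 1 h at room temperature after NADPH regeneration solution is added (compound preincubated 10 min); detection reagent stops reaction, luminescence read 20 min later as relative units.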

| SMILES | Potency [1] | Potency [2] | Potency [3] | Potency [4] | Potency [5] | Potency [6] | Potency [7] | Potency [8] | Potency [9] | Potency [10] | Potency [11] | Potency [12] | max activation [13] | Potency [14] |
| --- | --- | --- | --- | --- | --- | --- | --- | --- | --- | --- | --- | --- | --- | --- |
| NNCCc1ccccc1 | inactive | inactive | inactive | inactive | 27.4 µM (active) and 26.6 µM (active) | 12.6 µM (active) | 2.25 µM (active) and 12.3 µM (active) | 6.35 µM (active) and 13.8 µM (active) | 25.3 µM (active) and 17.4 µM (active) | 11.3 µM (active) and 17.4 µM (active) | inactive |  |  |  |
| OCCOCCN1CCN(C(c2ccccc2)c2ccc(Cl)cc2)CC1 (centres undefined) | 53.8 µM (active) and inactive | 53.8 µM (active) and inactive | inactive | 21.4 µM (active) and inactive |  |  |  |  |  |  |  |  |  |  |
| NC(N)=NC(=O)Cc1c(Cl)cccc1Cl | inactive | inactive | inactive | inactive |  |  |  | inactive | inactive | inactive | inactive | inactive |  |  |
| CCCNC(C)C(=O)Nc1ccccc1C (centres undefined) | inactive | inactive | inactive | inactive | inactive | inactive | 27.5 µM (active) | inactive | inactive | inactive | inactive |  | -2.15% (inactive) | inactive |
| CC(=O)CC(=O)Nc1ccc2[nH]c(=O)[nH]c2c1 | inactive | inactive | inactive |  | inactive |  | inactive | inactive |  | 39.9 µM (active) | inactive | inactive |  | inactive |
| CC(C)(C)c1cc(C(C)(C)C)c(O)c(C(C)(C)C)c1 | inactive | inactive | inactive | inactive | 68.6 µM (active) and inactive |  | inactive | inactive | inactive and 35.6 µM (active) | inactive | 7.76 µM (active) |  |  | inactive |
| CCN(CC)c1ccc2c(C)cc(=O)oc2c1 | inactive |  | inactive |  |  |  | inactive | 40.2 µM (active) and 31.7 µM (active) | inactive | 2.02 µM (active) and 2.83 µM (active) | inactive | inactive |  | 20.2 µM (active) and 31.7 µM (active) |
| Oc1ccc(Cl)cc1Cc1cc(Cl)ccc1O | inactive | 44.1 µM (active) and 38.6 µM (active) and 29.8 µM (active) | inactive | 55.5 µM (active) | 22.1 µM (active) and 27.3 µM (active) | inactive |  | 3.62 µM (active) and 2.83 µM (active) and 3.09 µM (active) | 8.11 µM (active) and 5.64 µM (active) and 4.9 µM (active) | 36.2 µM (active) and 39.9 µM (active) and 15.5 µM (active) | inactive |  | -2.03% (inactive) |  |
| COC(c1ccccc1)(c1ccccc1)[C@H](Oc1nc(C)cc(C)n1)C(=O)O | inactive | inactive | inactive | inactive | inactive | 10 µM (active) | inactive | inactive | inactive | 17.4 µM (active) | inactive |  | -2.41% (inactive) |  |
| COC(=O)[C@H]1[C@H]2C[C@@H]3c4[nH]c5cc(OC)ccc5c4CCN3C[C@H]2C[C@@H](OC(=O)c2cc(OC)c(OC)c(OC)c2)[C@@H]1OC | inactive | 30.6 µM (active) and 39.7 µM (active) and inactive | inactive | 44.5 µM (active) and inactive |  |  | 28.2 µM (active) and 9.19 µM (active) | 41.1 µM (active) and inactive |  | 32.6 µM (active) and inactive | 3.46 µM (active) and 6.34 µM (active) and 10.7 µM (active) | 39.7 µM (active) and inactive |  |  |
| Nc1cc(Cl)c(-c2cc(Cl)c(N)cc2Cl)cc1Cl |  | 30.6 µM (active) and 54.5 µM (active) | inactive |  |  |  |  | 10 µM (active) and 7.1 µM (active) |  | 11.2 µM (active) and 12.6 µM (active) | inactive | 50.1 µM (active) and 68.6 µM (active) |  | 2 µM (active) and 3.56 µM (active) |
| CCCCC(CC)COC(=O)CC(C(=O)OCC(CC)CCCC)S(=O)(=O)O (centres undefined) | inactive | 52.4 µM (active) | inactive |  | 5.88 µM (active) and 3.06 µM (active) |  | inactive and 17.8 µM (active) |  | 15.3 µM (active) and 12.6 µM (active) | 63.3 µM (active) | inactive | 70.8 µM (active) and 61.1 µM (active) |  |  |
| Cc1cccc([N+](=O)[O-])c1C(=O)O | inactive | inactive | inactive | inactive |  |  | 63.4 µM (active) | inactive | inactive |  | inactive | inactive |  | inactive |
| CN(C)c1ccc2nc3ccc(=[N+](C)C)cc-3sc2c1 |  | 5.87 µM (active) and 24.3 µM (active) and 5.96 µM (active) | inactive | 10.4 µM (active) and 27.3 µM (active) and 23.7 µM (active) |  | 3.16 µM (active) |  |  |  |  | inactive | 1.86 µM (active) and 9.69 µM (active) and 10.6 µM (active) | -8.38% (inactive) |  |
| NC(=Nc1ccccc1)Nc1ccccc1 | inactive | inactive | inactive | 20.5 µM (active) | 3.86 µM (active) and 11.9 µM (active) | inactive | 212 nM (active) and 617 nM (active) | 39.9 µM (active) and inactive | 89.4 µM (active) and inactive | 50.2 µM (active) and inactive |  |  | -2.33% (inactive) | inactive |
| NC12CC3CC(CC(C3)C1)C2 | inactive | inactive | inactive | inactive |  |  |  |  |  |  | inactive | inactive |  |  |
| CCOc1ccc2c(c1)C(C)=CC(C)(C)N2 | inactive |  |  | inactive | 60.8 µM (active) and 54.5 µM (active) |  | 11.2 µM (active) and 10 µM (active) |  | 7.93 µM (active) and 5.64 µM (active) | 39.7 µM (active) and 31.7 µM (active) | inactive | inactive |  | 12.6 µM (active) and 17.8 µM (active) |
